The source of these data is PubChem BioAssay (NCATS).

Structures are written as SMILES. Inconclusive results are not listed. A number with no mark means an inactive call. Activity calls are given as the source filed them. The call rests on the fitted dose curve; in most records, active means well fitted inhibition curve with a large enough effect; inconclusive means small, poorly fitted or top-dose-only effect; inactive means flat fitted curve, though single readings scatter.

Experiment [1] has as its system CRL-7250. In words: Cytotoxic Profiling of Annotated Libraries Using Quantitative High-Throughput Screening (AID 1296008). Further: nearly all actives have a fitted effect of over 60% in size. Particulars: Five cell lines viability, CellTiter-Glo ATP luminescence, 48-72 h; max response: active compounds read low. In outline: (§1)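 Cytotoxicity was measured as CellTiter-Glo ATP luminescence, read after 10 min at room temperature. Compound treatment of the cells lasted 48 or 72 hr at 37 degrees Celsius in a qHTS format.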

The subject of experiment [2] is HEK293. The experiment is described as above. Particulars: Five cell lines viability, CellTiter-Glo ATP luminescence, 48-72 h; max response: active compounds read low. An outline of the steps:
as §1
On the % scale 0 is the no-effect control and ±100 the full control effect; potency means the concentration at half of the fitted maximal effect.

Turning to `Cc1ccc(O)cc1`, the results for the max response in experiment [1] and in experiment [2] were -3.08% and 0.45%, respectively.

For the compound `O=[N+]([O-])c1nccn1CO[C@@H](CO)[C@H](O)CO`, the max response in experiment [1] was -17.9%; in experiment [2] it was 4%.

Take `Cc1cc(CCCOc2c(C)cc(-c3noc(C(F)(F)F)n3)cc2C)on1`: the outcome in experiment [1] was inactive. Moreover, the max response in experiment [2] was -24.5%.

Turning to `C[C@@]12CCC[C@H]1[C@@H]1CC[C@H]3C[C@@H](O)CC[C@]3(C)[C@H]1CC2`, the max response in experiment [1] was 2.58%. The compound was called inactive in experiment [2].

`C/C(=N/NC(=O)c1ccncc1)C(=O)O`: the results for the max response in experiment [1] and in experiment [2] were 0.746% and 2.14%, respectively.

For `C[C@@H](C1=C(CCN(C)C)Cc2ccccc21)c1ccccn1`, in experiment [1], the compound was classed as inactive. Besides, the max response in experiment [2] was -25.1%.

Take `C[N+](C)(CCOc1ccccc1)Cc1cccs1`: the max response in experiment [1] is -3.68%; in experiment [2], -16.4%.

On to `COc1cc(OC)nc(O[C@H](C(=O)O)C(OC)(c2ccccc2)c2ccccc2)n1`, for which the max response in experiment [1] was 3.73%. Also, the result in experiment [2] was inactive.

As to `CC(=O)O[C@@H]1CC2C3CCc4cc(OC(=O)c5ccccc5)ccc4C3CCC2(C)[C@H]1OC(C)=O` (stereo not given in full), in experiment [1], the max response is -8.96%. Besides, the compound was classed as inactive in experiment [2].

On to `CCC(=O)O[C@]1(C(=O)COC)[C@@H](C)C[C@H]2[C@@H]3CCC4=CC(=O)C=C[C@]4(C)C3(F)[C@@H](O)C[C@@]21C` (stereo not given in full), for which the outcome in experiment [1] was inactive. In addition, the max response in experiment [2] was -13.2%.

As for `O=c1[nH]c2ccccc2c(=O)n1CCCl`, the values for the max response in experiment [1] and in experiment [2] were -4.5% and -6.35%, respectively.

Regarding `COc1ccccc1OCC1CNC(=O)O1` (stereo not given), the max response in experiment [1] is -7.57%; in experiment [2] it was 2.95%.

`O=C(O)Cn1c(=O)n(Cc2ccc(Br)cc2F)c(=O)c2ccc(Cl)cc21`: the compound was classed as inactive in experiment [1] and in experiment [2].

Take `OC(CCCN1CCCCC1)(c1ccccc1)c1ccccc1`: the max response in experiment [1] is -11.1%; in experiment [2], -39.9%.

Consider `C[C@H](CN1CCCC1)C(=O)c1ccc(C(F)(F)F)cc1`, for which the max response was 3.63% in experiment [1] and -20.1% in experiment [2].

For the compound `NS(=O)(=O)c1cc(C(=O)NN2C[C@H]3[C@H]4CCC(C4)[C@H]3C2)ccc1Cl`, the compound was called inactive in experiment [1]. The max response in experiment [2] was 4.38%.

Regarding `CC(=O)O[C@H]1CC[C@@]2(C)C(=CC[C@@H]3[C@@H]2CC[C@]2(C)C(C(C)=O)=CC[C@@H]32)C1`, the max response in experiment [1] is -17.3%; in experiment [2] it was -0.38%.

On to `CC[C@@]1(O)C(=O)OCc2c1cc1n(c2=O)Cc2c-1nc1ccccc1c2/C=N/OC(C)(C)C`, for which the values for the Potency in experiment [1] and in experiment [2] were 1190 nM (active) and 21.1 nM (active), respectively.

Consider `O=C(C1CCCCC1)N1CC(=O)N2CCCc3ccccc3C2C1` (stereo not given), for which the call in experiment [1] and in experiment [2] was inactive.

Take `Cn1cc(S(C)=O)c(=O)c2ccc(F)cc21` (stereo not given): the max response was -2.16% in experiment [1] and -2.1% in experiment [2].

On to `CC(=O)OCC(=O)Nc1cc(C#N)cc(NC(=O)COC(C)=O)c1Cl`, for which, in experiment [1], the compound was classed as inactive. For the same compound, the max response in experiment [2] is -14.4%.

For the compound `COc1cc(S(N)(=O)=O)cc(C(=O)O)c1OC`, the max response in experiment [1] was 3.62%; in experiment [2], -2.74%.

Regarding `CCCOc1ccc2c(c1)CC[C@@H]1[C@@H]2CC[C@]2(C)C(OC)CC[C@@H]12` (stereo not given in full), the max response was -5.35% in experiment [1] and -6.37% in experiment [2].

Turning to `O=C(OCC1(COC(=O)c2cccnc2)CCCC(COC(=O)c2cccnc2)(COC(=O)c2cccnc2)C1O)c1cccnc1`, the max response is -5.9% in experiment [1] and -9.95% in experiment [2].

Turning to `Cc1cc(=O)oc2cc(O[C@@H]3SC[C@@H](O)[C@H](O)[C@H]3O)ccc12`, the results for the max response in experiment [1] and in experiment [2] were -1.48% and -8.77%, respectively.

As for `Cc1[nH]cnc1-c1ccc(Cl)cc1`, the result in experiment [1] and in experiment [2] was inactive.

As for `CCn1ccc(NS(=O)(=O)c2ccc(N)cc2)nc1=O`, the max response in experiment [1] is 4.48%; in experiment [2] it was -20.6%.

`OCc1cccnc1`: the max response is -0.394% in experiment [1] and -2.02% in experiment [2].

In the case of `O=c1[nH]c(=O)n([C@H]2O[C@H](CO)[C@@H](O)[C@@H]2O)cc1/C=C\Br`, the max response in experiment [1] is -8.24%. Further, the compound was classed as inactive in experiment [2].

Turning to `CC(=O)N(CC(O)CO)c1c(I)c(C(=O)NCCO)c(I)c(C(=O)NCC(O)CO)c1I` (stereo not given), the figures for the max response in experiment [1] and in experiment [2] were -7.11% and 2.15%, respectively.

Turning to `COC(=O)CCCCC(CCSS/C(CCO)=C(\C)N(C=O)Cc1cnc(C)nc1N)SC(C)=O` (stereo not given), the compound was called inactive in experiment [1] and in experiment [2].

For the compound `O=C(c1ccco1)N1CCNCC1`, in experiment [1], the max response is -10.9%. The compound was called inactive in experiment [2].

As for `N[C@@H](Cc1cc(I)c(O)c(I)c1)C(=O)O`, the max response was 1.61% in experiment [1] and -5.41% in experiment [2].

For `CCCCCC[C@@H](CCC)C(=O)O`, in experiment [1], the max response was -4.37%. Also, the result in experiment [2] was inactive.

For the compound `Cc1oc(-c2ccccc2)nc1CCC(=O)c1ccc(CC2SC(=O)NC2=O)cc1` (stereo not given), the max response in experiment [1] was -17.6%. Further, in experiment [2], the compound was classed as inactive.
